51 compounds from PubChem BioAssay AID686978 (National Center for Advancing Translational Sciences (NCATS), 2013) can be followed below.

Structures are written as SMILES. Out of some 420,000 compounds screened, about 64,000 (15%) were called active. Not shown: some 27% with an inconclusive outcome. Only a sample is shown. Values without a mark were called inactive. Calls come from the whole dose curve; as a rule, active = well fitted inhibition curve with a large enough effect; inconclusive = small, poorly fitted or top-dose-only effect; inactive = flat fitted curve, though single readings scatter.
% is set by controls: 0 for no effect and ±100 for the full control effect; potency is the fitted concentration of half-maximal effect.

The nature of the assay: qHTS for Inhibitors of human tyrosyl-DNA phosphodiesterase 1 (TDP1): qHTS in cells in absence of CPT. Note: nearly all actives have a fitted effect of over 55% in size. The settings on record: DT40 Tdp1-/- hTDP1 cells, no CPT, ATP luminescence, 48 h; activity change, negative = growth inhibition: at 46.2 µM (top of the series). In short, it runs like this: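 Stably hTDP1-transfected Tdp1-null chicken DT40 cells were treated with library compounds minus camptothecin and grown for at least 48 hr at 37 °C, after which cellular ATP was quantified by luminescence.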
On to `O=C(O)C(F)(F)C(NCc1ccccc1)c1ccccc1` (stereo unspecified), for which the “activity change, negative = growth inhibition” value is -5.89%.

Consider `COc1ccccc1Nc1ncnc2c1oc1ccccc12`, for which the Potency is 11.6 µM (active).

For `O=C(O)CC1=C(Nc2ccccc2)C(=O)N(c2ccccc2)C1c1ccc(Cl)cc1` (stereo unspecified), the “activity change, negative = growth inhibition” value was -5.86%.

Take `O=C(Nc1ccc(-n2cccn2)cc1)C1CCN(Cc2ccsc2)CC1`: the “activity change, negative = growth inhibition” value was -23.5%.

On to `Cc1ccc2cccc(NC(=O)c3ccc(OC(C)C)cc3)c2n1`, for which the Potency was 29.1 µM (active).

As for `Cc1cccc(NC(=O)Nc2cccc(Oc3c(F)c(F)c(F)c(F)c3F)c2)c1`, the Potency was 18.4 µM (active).

As for `Cn1cnc([N+](=O)[O-])c1Sc1n[nH]c(N)n1`, the “activity change, negative = growth inhibition” value was -15%.

For `N#Cc1cccc(-c2nc3cnc(N4CCNCC4)nc3n(C3CC3)c2=O)c1`, the Potency is 3.66 µM (active).

As to `COc1ccccc1CNc1nc(Nc2ccccc2Cl)c2sccc2n1`, the Potency is 7.31 µM (active).

For `O=S(=O)(c1ccc(Br)cc1)c1nc(-c2ccccc2)oc1NCc1cccnc1`, the “activity change, negative = growth inhibition” value is -18.3%.

For `CC1=C(C(=O)N(C)C)CC(CC(=O)NCCc2ccccn2)C(=O)N1CCC1=CCCCC1` (stereo unspecified), the “activity change, negative = growth inhibition” value is -10.7%.

With `CSc1ccccc1OCc1cc(C(=O)N2C[C@H]3CC[C@H]2C3)no1`, the “activity change, negative = growth inhibition” value was -22%.

Consider `CCCOc1ccc(NC(=O)CC2C(=O)N(c3ccccc3)C(=O)N2Cc2ccco2)cc1` (stereo unspecified), for which the Potency was 20.6 µM (active).

With `COc1ccc(/C=C2/C(=O)N(c3ccccc3)N=C2C)c(OC)c1`, the “activity change, negative = growth inhibition” value is 9.93%.

As for `CCC1C(C#N)=C(SC)NC2=C1C(=O)CC(C)(C)C2` (stereo unspecified), the “activity change, negative = growth inhibition” value was -24.4%.

On to `O=C(CCSc1ccccc1)N1CCN(c2ccccc2F)CC1`, for which the “activity change, negative = growth inhibition” value is -14.6%.

Consider `Cc1ccc(/C=N/NC(=S)Nc2cccc(S(=O)(=O)N(C)C)c2)o1`, for which the Potency was 2.59 µM (active).

As to `CC(C)Cn1c(N)c(C(=O)NCc2cccs2)c2nc3ccccc3nc21`, the Potency was 20.6 µM (active).

Consider `Cc1ccc2nsnc2c1S(=O)(=O)N1CCCC1C(=O)O` (stereo unspecified), for which the “activity change, negative = growth inhibition” value is -2.15%.

For the compound `O=C(O)C1CCN(C(=O)c2cc(F)cc3c2OCOC3)CC1`, the “activity change, negative = growth inhibition” value is -1.32%.

For `CCOC(=O)[C@H]1CCC[C@@H](NS(=O)(=O)c2ccc(NC(C)=O)cc2)C1`, the “activity change, negative = growth inhibition” value was -27.8%.

For `CC(=O)c1ccc(NC(=S)N(Cc2ccccc2)C(C)C2CC2)cc1` (stereo unspecified), the “activity change, negative = growth inhibition” value was -18.9%.

Take `O=C(CN1C(=O)NC2(CCCCC2)C1=O)N1CCN(C(=O)c2cccs2)CC1`: the “activity change, negative = growth inhibition” value was -3.5%.

For the compound `O=C(Nc1ccc(OCC(=O)N2CCOCC2)cc1)c1cc(F)c(F)cc1Cl`, the “activity change, negative = growth inhibition” value is -18.8%.

Take `CCCCCn1c(=O)[nH]c2cc(C(=O)NCCCN3CCCCC3C)ccc2c1=O` (stereo unspecified): the “activity change, negative = growth inhibition” value is -29.4%.

As to `CC(C)CN(CC(C)C)CC(O)CN(c1ccccc1)S(=O)(=O)c1ccccc1[N+](=O)[O-]` (stereo unspecified), the Potency is 23.1 µM (active).

Take `CC(C)c1ccc(NS(=O)(=O)c2ccc3[nH]cc(C(=O)NC4CCCC4)c(=O)c3c2)cc1`: the “activity change, negative = growth inhibition” value is -18%.

Regarding `CC1=CC(=C(C#N)c2nc3ccccc3s2)C=C(C)N1c1ccc(F)cc1F`, the Potency is 18.4 µM (active).

As for `CN(C)NC(=O)C(NC(=O)c1ccc(N)cc1)C12CC3CC(CC(C3)C1)C2` (stereo unspecified), the “activity change, negative = growth inhibition” value was 1.51%.

Turning to `COc1ccc(CNC(=O)C(NS(=O)(=O)c2cccc3nsnc23)C(C)C)cc1` (stereo unspecified), the “activity change, negative = growth inhibition” value is 0.675%.

As to `O=C(NCCCN1CCCCCC1)c1ccc(N2CCCC2=O)cc1`, the “activity change, negative = growth inhibition” value was -2.76%.

`O=C(OCCOc1ccccc1F)c1cc(S(=O)(=O)N2CCOCC2)ccc1F`: the “activity change, negative = growth inhibition” value is -13.6%.

On to `COc1ccccc1CNC(=O)COC(=O)c1cccs1`, for which the “activity change, negative = growth inhibition” value was -1.27%.

As for `O=C(Nc1ccc(F)cc1)N1CCN(c2ccc(F)cc2)CC1`, the “activity change, negative = growth inhibition” value was -1.59%.

`CCCCn1c(N)c(N(CC(C)C)C(=O)c2cccc(S(=O)(=O)N3CCN(C(C)=O)CC3)c2)c(=O)[nH]c1=O`: the “activity change, negative = growth inhibition” value is -2.87%.

Regarding `O=C(CSc1nnc(-c2ccccc2O)o1)NC1CCCCC1`, the “activity change, negative = growth inhibition” value is -1.77%.

In the case of `CCCCN(C(=O)CCNC(=O)NC12CC3CC(CC(C3)C1)C2)c1c(N)n(CCCC)c(=O)[nH]c1=O`, the “activity change, negative = growth inhibition” value is -21.6%.

As for `Cc1ccc(-c2csc(NNC(=O)c3ccccc3)n2)cc1`, the Potency was 5.17 µM (active).

For `CC(Oc1ccccc1)C(=O)N[C@@H]1C(=O)N2[C@@H]1SC(C)(C)[C@@H]2C(=O)O` (stereo partly specified), the activity change, negative = growth inhibition is -3.68% [at 21.1 µM].

With `COc1ccc(NC(=O)C2COc3ccccc3O2)cc1` (stereo unspecified), the Potency entry was “inactive”.

Turning to `CC(=O)NC1=NN(C(C)=O)C(C)(c2ccc(Cl)s2)S1` (stereo unspecified), the Potency is 5.17 µM (active).

As for `CC1C(=O)N(Cc2ccccc2)c2ccccc2N1C(=O)c1ccccc1` (stereo unspecified), the Potency was 13 µM (active).

For the compound `O=C1CSC(=S)N1c1ccc(Cl)c(Cl)c1`, the “activity change, negative = growth inhibition” value is -2.25%.

Turning to `CCOc1ccc(C(CC(=O)O)NC(=O)COc2ccccc2)cc1` (stereo unspecified), the “activity change, negative = growth inhibition” value is -10%.

As for `CSCCC(NC(=O)COc1ccccc1)C(=O)N(C)CC(=O)Nc1ccc(C)cc1` (stereo unspecified), the “activity change, negative = growth inhibition” value is -4.34%.

As for `Cc1ccc(S(=O)(=O)CC(=O)NC(C)c2ccccc2)cc1` (stereo unspecified), the “activity change, negative = growth inhibition” value is 2.72%.

Turning to `COc1ccccc1CNC(=O)CCn1c(=O)sc2ccccc21`, the “activity change, negative = growth inhibition” value was -9.01%.

In the case of `COc1cc(C(=O)Nc2cc(C(F)(F)F)ccc2-n2cncn2)cc(OC)c1OC`, the “activity change, negative = growth inhibition” value was -28.2%.

For the compound `CCN(C(=O)COC(=O)c1sccc1C)c1c(N)n(Cc2ccccc2)c(=O)[nH]c1=O`, the “activity change, negative = growth inhibition” value is -24.8%.

For `S=c1[nH]nc(NCCc2ccccc2)s1`, the “activity change, negative = growth inhibition” value was -27.9%.

On to `Cc1cc(Cl)c(S(=O)(=O)NCCC(=O)O)cc1OCC(N)=O`, for which the “activity change, negative = growth inhibition” value is -5.51%.
